# From PubChem BioAssay (Tox21)
# “And” between values parts separate entries of the source, which are not always exact repeats. Equal entries are not always repeated. Inconclusive results are not listed. Where a call stands in place of a potency, no number is given. More than one record can exist for a structure, and the calls need not agree. The source made the active and inactive calls. Unless noted, calls come from the whole dose curve; as a rule, active = well fitted curve in the direction sought with a large enough effect in the repeat runs; inconclusive = weak or mixed curves; inactive = no such curve, though single readings can be large; an effect the other way counts as inactive or inconclusive.
# Legend:
# [1] = qHTS assay to identify small molecule agonists of the sonic hedgehog signaling (Shh) pathway (AID 1259368; calls by dose curve;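 note: NIH/3T3-derived 3T3Gli1-Luc cells carrying a stable Gli1-driven firefly luciferase reporter; series mostly up to about 92 µM; nearly all actives have a fitted effect of over 15% in size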)
# Procedure, shortened: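 Cells of a mouse NIH/3T3 clone stably expressing luciferase under the Gli1 transcriptional response element are exposed to test chemicals for 24 hr at 37 C. Pathway activation is detected as a rise in luminescence.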
# [2] = qHTS assay to identify small molecule antagonists of the sonic hedgehog signaling (Shh) pathway (AID 1259369; calls by dose curve; note: nearly all actives have a fitted effect of over 45% in size; note: potency is the fitted concentration of half-maximal effect)
# Procedure, shortened: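 Cells are plated and held 4hr at 37 C, compounds (DMSO) are pinned in, conditioned medium is added to stimulate the pathway, and after 24hr luciferase reagent is added for 30min before luminescence is read.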
# [3] = target: Estrogen receptor beta (Homo sapiens) (UniProt Q92731); test: qHTS assay to identify small molecule agonists of the estrogen receptor beta (ER-beta) signaling pathway (AID 1259377; active = well fitted activation curve with a large enough effect in the signal ratio in the repeat runs, not every such curve was filed as active; the % refers to the signal ratio)
# Procedure, shortened: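 Beta-lactamase reporter readout: fluorescence of LiveBLAzer B/G FRET substrate after 2 h at room temperature, following 16 h compound treatment of ER-beta-UAS-bla HEK293T cells at 37C in 2% charcoal-stripped FBS medium.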
# [4] = target: Estrogen receptor beta (Homo sapiens) (UniProt Q92731); test: qHTS assay to identify small molecule antagonists of the estrogen receptor beta (ER-beta) signaling pathway (AID 1259378; active = well fitted inhibition curve with a large enough effect in the signal ratio in the repeat runs, not every such curve was filed as active; the % refers to the signal ratio; note: potency is the fitted concentration of half-maximal effect)
# Procedure, shortened: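 ER-beta-UAS-bla HEK293T cells in 2% charcoal-stripped FBS medium treated with compound plus 1nM final 17-beta-estradiol for 16 hr at 37C. Beta-lactamase reporter read by FRET substrate fluorescence after 2 hours at room temperature.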
# [5] = qHTS assay to identify small molecule agonists of the androgen receptor (AR) signaling pathway in the presence of an antagonist - cell viability counter screen (AID 1259379); note: nearly all actives have a fitted effect of over 25% in size; note: potency is the fitted concentration of half-maximal effect
# Procedure, shortened: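 Cytotoxicity is assessed by CellTiter-Fluor in MDA-kb2 cells carrying an MMTV-driven luciferase reporter. Cells receive 3.0uM nilutamide plus compounds at 15 concentrations and incubate 16 hr at 37C without CO2 before fluorescence reading.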
# [6] = qHTS assay to identify small molecule agonists of the estrogen receptor beta (ER-beta) signaling pathway - cell viability counter screen (AID 1259380); note: nearly all actives have a fitted effect of over 30% in size; note: potency is the fitted concentration of half-maximal effect
# Procedure, shortened: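 Cytotoxicity is measured in parallel with the reporter screen: after 16 hr compound exposure at 37C and a 2 hr LiveBLAzer step, CellTiter-Glo is added to the same ER-beta-UAS-bla HEK293T wells and luminescence read after 30 min.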
# [7] = target: Androgen receptor (Homo sapiens) (UniProt P10275); test: qHTS assay to identify small molecule agonists of the androgen receptor (AR) signaling pathway in the presence of an antagonist (AID 1259381; calls by dose curve; note: nearly all actives have a fitted effect of over 15% in size)
# Procedure, shortened: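 Agonist-mode confirmation screen: human MDA-kb2 cells stably expressing luciferase under an MMTV promoter bearing AR and GR response elements, co-treated with 3.0uM nilutamide (final). Luminescence measured after 16hr compound incubation.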
# [8] = qHTS assay to identify small molecule antagonists of the estrogen receptor beta (ER-beta) signaling pathway - cell viability counter screen (AID 1259382); note: series mostly up to about 92 µM; nearly all actives have a fitted effect of over 55% in size
# Procedure, shortened: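 Cytotoxicity counter screen multiplexed with the beta-lactamase antagonist assay: GripTite HEK293T ER-beta-bla cells were treated 16 hr with test chemicals in the presence of 1nM 17-beta-estradiol, and viability was measured by CellTiter-Glo.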
# [9] = qHTS assay to identify small molecule agonists or antagonists of the thyroid stimulating hormone receptor (TSHR) signaling pathway - wild type cell line counter screen (AID 1259384; calls by dose curve)
# Procedure, shortened: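 Wild-type Hek293 cells, 800/well, 18 h at 37C, then compound with Ro20-1724 for 30 min RT. cAMP by HTRF (cAMP-d2/anti-cAMP cryptate), 1 h RT, fluorescence read. 15 concentrations, triplicates.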
# [10] = target: Thyrotropin receptor (Homo sapiens) (UniProt P16473); test: qHTS assay to identify small molecule antagonists of the thyroid stimulating hormone receptor (TSHR) signaling pathway (AID 1259385; calls by dose curve; note: nearly all actives have a fitted effect of over 20% in size; note: potency is the fitted concentration of half-maximal effect)
# Procedure, shortened: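 TSHR-HEK293 cells (800/well) plated 18 h, then compounds with Ro20-1724 and TSH at 1.5 ng/mL final, 30 min at room temperature. cAMP quantified by HTRF (cAMP-d2/anti-cAMP-cryptate, 1 h); 15 concentrations in triplicate.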
# [11] = qHTS assay to identify small molecule agonists of the estrogen receptor alpha (ER-alpha) signaling pathway in the presence of an antagonist - cell viability counter screen (AID 1259386);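 note: cells exposed to compounds for 22 h at 37 °C before the viability read; nearly all actives have a fitted effect of over 30% in size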; note: potency is the fitted concentration of half-maximal effect
# Procedure, shortened: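 Cytotoxicity was measured in parallel with the ERE-luciferase agonist screen, in the same wells. The cells were VM7Luc4E2, which endogenously express ER-alpha, and treatment was with compounds plus 10.0nM ICI-182,780 for 22hr.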
# [12] = target: Progesterone receptor (Homo sapiens) (UniProt P06401); test: qHTS assay to identify small molecule antagonists of the progesterone receptor (PR) signaling pathway (AID 1346795; active = well fitted inhibition curve with a large enough effect in the signal ratio in the repeat runs, not every such curve was filed as active; the % refers to the signal ratio)
# Procedure, shortened: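 Beta-lactamase reporter, HEK293T PR-UAS-bla line; 2% charcoal-stripped FBS; 6 hr pre-incubation, 37C/5% CO2. Compound + R5020 1 nM final, 16 hr. LiveBLAzer B/G FRET substrate, 2 hr RT; fluorescence intensity read.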
# [13] = qHTS assay to identify small molecule agonists of the progesterone receptor (PR) signaling pathway - cell viability counter screen (AID 1346799; calls by dose curve; note: nearly all actives have a fitted effect of over 45% in size)
# Procedure, shortened: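 HEK293T PR-UAS-bla, 3,000 cells/well, 2% charcoal-stripped FBS; 6 h settle, compound 16 h at 37C/5% CO2; LiveBLAzer 2 h RT, then CellTiter-Glo 30 min RT, luminescence read.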
# [14] = qHTS assay to identify small molecule antagonists of the TGF-beta/Smad signaling pathway - cell viability counter screen (AID 1346824); note: nearly all actives have a fitted effect of over 50% in size
# Procedure, shortened: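 SBE-bla HEK 293T cells, incubated overnight, then compound plus 0.25 ng/mL TGF-beta1 (stock added) for 5 hr at 37 C. Viability was read in the same wells by CellTiter-Glo luminescence after 30 min at room temperature.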
# [15] = qHTS assay to identify small molecule agonists of the TGF-beta/Smad signaling pathway - cell viability counter screen (AID 1346829); note: top concentration of the series differs between compounds; nearly all actives have a fitted effect of over 45% in size
# Procedure, shortened: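 HEK 293T SBE-bla line, 5 hr compound exposure at 37 C, multiplexed CellTiter-Glo viability read by luminescence.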
# [16] = qHTS assay to identify small molecule agonists of the TGF-beta/Smad signaling pathway (AID 1346859; active = well fitted activation curve with a large enough effect in the signal ratio in the repeat runs, not every such curve was filed as active; the % refers to the signal ratio; note: series mostly up to about 77 µM)
# Procedure, shortened: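 Read-out: fluorescence at 460 and 530 nm (405 nm excitation) after a 2 hr room-temperature incubation with beta-lactamase FRET substrate. SBE-bla HEK 293T cells had been treated with test compounds for 5 hr at 37 C.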
# [17] = target: Thyrotropin-releasing hormone receptor (Homo sapiens) (UniProt P34981); test: qHTS assay to identify small molecule antagonists of the thyrotropin-releasing hormone receptor (TRHR) signaling pathway (AID 1346877; active = well fitted inhibition curve with a large enough effect in the repeat runs, not every such curve was filed as active; note: series mostly up to about 51 µM)
# Procedure, shortened: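 Antagonism is measured as suppression of the calcium response to 1 nM TRH in TRHR-HEK293 cells that have been dye-loaded for 2 h at 37 °C after overnight plating. Each compound is tested at 15 concentrations in triplicate.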
# [18] = target: Estrogen receptor (Homo sapiens) (UniProt P03372); test: qHTS assay to identify small molecule agonists of the estrogen receptor alpha (ER-alpha) signaling pathway in the presence of an antagonist (AID 1259383; calls by dose curve; note: top concentration of the series differs between compounds; nearly all actives have a fitted effect of over 15% in size)
# Procedure, shortened: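 Agonist-mode confirmation in the presence of the ER antagonist ICI-182,780 at 10.0nM final. Breast-derived VM7Luc4E2 reporter cells were exposed to compounds for 22hr, and ERE-driven luciferase was quantified by luminescence.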
# [19] = qHTS assay to identify small molecule antagonists of the progesterone receptor (PR) signaling pathway - cell viability counter screen (AID 1346798); note: series mostly up to about 92 µM; nearly all actives have a fitted effect of over 50% in size
# Procedure, shortened: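 Luminescence readout (CellTiter-Glo, 30 min, RT) of viability in PR-UAS-bla HEK293T cells exposed to compound and R5020 agonist for 16 hr at 37C, 5% CO2; run in the same wells as the beta-lactamase reporter read.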
# [20] = target: Progesterone receptor (Homo sapiens) (UniProt P06401); test: qHTS assay to identify small molecule agonists of the progesterone receptor (PR) signaling pathway (AID 1346784; calls by dose curve; note: nearly all actives have a fitted effect of over 30% in size)
# Procedure, shortened: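 HEK 293T PR-UAS-bla reporter cells, 2% charcoal-stripped FBS; 6 hr settle at 37C/5% CO2, compound (DMSO) 16 hr, LiveBLAzer B/G FRET substrate 2 hr RT, fluorescence intensity read.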
# Sequence of Thyrotropin receptor (Homo sapiens) (P16473 whole entry, looked up): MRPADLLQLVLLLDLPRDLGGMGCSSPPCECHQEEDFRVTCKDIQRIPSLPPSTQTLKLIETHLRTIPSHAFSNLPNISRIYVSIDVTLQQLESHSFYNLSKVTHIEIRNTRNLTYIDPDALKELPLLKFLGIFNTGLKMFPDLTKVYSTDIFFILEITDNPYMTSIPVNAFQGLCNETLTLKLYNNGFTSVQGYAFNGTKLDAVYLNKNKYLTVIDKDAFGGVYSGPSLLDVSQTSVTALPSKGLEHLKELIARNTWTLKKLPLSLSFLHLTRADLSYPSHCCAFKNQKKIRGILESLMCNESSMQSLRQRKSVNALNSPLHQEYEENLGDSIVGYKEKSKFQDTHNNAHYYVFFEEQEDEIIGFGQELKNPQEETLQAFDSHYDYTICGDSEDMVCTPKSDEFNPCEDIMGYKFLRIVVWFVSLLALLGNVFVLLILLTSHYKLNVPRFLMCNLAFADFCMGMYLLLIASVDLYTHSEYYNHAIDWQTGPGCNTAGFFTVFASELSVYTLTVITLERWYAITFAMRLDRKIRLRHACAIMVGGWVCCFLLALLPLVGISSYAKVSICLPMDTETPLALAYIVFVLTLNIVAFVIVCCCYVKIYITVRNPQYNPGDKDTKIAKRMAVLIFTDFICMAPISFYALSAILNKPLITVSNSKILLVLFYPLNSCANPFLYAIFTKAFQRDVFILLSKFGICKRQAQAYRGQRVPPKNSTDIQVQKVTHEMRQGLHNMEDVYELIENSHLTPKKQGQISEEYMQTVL
# Sequence of Estrogen receptor (Homo sapiens) (P03372 whole entry, looked up): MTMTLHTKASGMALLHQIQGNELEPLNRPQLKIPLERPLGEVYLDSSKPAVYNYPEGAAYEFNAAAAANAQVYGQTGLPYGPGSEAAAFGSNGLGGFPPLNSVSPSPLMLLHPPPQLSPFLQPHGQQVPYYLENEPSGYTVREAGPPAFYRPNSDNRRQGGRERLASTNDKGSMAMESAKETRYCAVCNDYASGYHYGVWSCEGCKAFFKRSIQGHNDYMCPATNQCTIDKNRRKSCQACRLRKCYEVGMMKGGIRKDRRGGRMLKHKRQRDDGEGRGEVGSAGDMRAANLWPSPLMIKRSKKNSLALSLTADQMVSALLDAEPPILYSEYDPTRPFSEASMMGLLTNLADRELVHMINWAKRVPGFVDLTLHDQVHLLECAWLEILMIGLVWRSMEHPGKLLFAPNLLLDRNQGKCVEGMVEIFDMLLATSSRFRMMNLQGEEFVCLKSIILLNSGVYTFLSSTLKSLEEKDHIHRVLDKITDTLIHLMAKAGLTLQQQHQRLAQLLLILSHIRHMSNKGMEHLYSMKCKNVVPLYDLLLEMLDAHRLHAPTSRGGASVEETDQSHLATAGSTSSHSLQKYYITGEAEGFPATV
# Sequence of Thyrotropin-releasing hormone receptor (Homo sapiens) (P34981 whole entry, looked up): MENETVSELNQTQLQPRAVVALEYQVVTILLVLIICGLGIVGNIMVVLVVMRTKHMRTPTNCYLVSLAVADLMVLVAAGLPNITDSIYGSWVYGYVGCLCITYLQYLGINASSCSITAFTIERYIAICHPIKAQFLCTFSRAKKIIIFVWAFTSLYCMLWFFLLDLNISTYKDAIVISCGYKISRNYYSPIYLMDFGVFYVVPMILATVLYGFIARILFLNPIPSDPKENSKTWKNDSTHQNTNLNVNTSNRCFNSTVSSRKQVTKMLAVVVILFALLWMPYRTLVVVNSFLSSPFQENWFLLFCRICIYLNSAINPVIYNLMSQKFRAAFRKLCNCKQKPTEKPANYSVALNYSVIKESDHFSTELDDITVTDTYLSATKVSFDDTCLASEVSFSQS
# Sequence of Androgen receptor (Homo sapiens) (P10275 whole entry, looked up): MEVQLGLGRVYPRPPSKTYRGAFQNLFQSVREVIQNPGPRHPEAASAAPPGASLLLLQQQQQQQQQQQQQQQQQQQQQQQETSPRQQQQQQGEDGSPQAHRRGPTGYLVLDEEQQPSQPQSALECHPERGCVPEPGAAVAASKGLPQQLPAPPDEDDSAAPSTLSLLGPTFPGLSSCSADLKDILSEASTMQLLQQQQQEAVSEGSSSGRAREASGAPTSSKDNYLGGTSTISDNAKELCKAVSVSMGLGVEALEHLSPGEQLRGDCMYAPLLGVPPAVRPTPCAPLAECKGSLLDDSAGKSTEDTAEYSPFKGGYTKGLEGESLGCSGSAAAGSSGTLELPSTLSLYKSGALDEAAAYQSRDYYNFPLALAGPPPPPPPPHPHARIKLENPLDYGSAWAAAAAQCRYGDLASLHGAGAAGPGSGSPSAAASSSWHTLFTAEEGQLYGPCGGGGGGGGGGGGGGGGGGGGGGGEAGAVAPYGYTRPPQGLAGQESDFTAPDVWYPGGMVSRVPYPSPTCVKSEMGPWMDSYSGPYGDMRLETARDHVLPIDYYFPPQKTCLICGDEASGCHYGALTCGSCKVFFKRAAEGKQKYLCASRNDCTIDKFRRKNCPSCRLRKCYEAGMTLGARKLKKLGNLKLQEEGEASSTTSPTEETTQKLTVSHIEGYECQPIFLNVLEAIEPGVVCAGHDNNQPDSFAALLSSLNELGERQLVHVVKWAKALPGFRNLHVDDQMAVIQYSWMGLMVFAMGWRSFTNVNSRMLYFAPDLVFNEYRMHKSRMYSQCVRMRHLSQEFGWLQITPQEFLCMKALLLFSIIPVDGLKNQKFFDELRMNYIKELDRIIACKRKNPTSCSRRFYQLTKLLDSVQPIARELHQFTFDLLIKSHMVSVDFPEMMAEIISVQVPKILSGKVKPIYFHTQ
# Sequence of Progesterone receptor (Homo sapiens) (P06401 whole entry, looked up): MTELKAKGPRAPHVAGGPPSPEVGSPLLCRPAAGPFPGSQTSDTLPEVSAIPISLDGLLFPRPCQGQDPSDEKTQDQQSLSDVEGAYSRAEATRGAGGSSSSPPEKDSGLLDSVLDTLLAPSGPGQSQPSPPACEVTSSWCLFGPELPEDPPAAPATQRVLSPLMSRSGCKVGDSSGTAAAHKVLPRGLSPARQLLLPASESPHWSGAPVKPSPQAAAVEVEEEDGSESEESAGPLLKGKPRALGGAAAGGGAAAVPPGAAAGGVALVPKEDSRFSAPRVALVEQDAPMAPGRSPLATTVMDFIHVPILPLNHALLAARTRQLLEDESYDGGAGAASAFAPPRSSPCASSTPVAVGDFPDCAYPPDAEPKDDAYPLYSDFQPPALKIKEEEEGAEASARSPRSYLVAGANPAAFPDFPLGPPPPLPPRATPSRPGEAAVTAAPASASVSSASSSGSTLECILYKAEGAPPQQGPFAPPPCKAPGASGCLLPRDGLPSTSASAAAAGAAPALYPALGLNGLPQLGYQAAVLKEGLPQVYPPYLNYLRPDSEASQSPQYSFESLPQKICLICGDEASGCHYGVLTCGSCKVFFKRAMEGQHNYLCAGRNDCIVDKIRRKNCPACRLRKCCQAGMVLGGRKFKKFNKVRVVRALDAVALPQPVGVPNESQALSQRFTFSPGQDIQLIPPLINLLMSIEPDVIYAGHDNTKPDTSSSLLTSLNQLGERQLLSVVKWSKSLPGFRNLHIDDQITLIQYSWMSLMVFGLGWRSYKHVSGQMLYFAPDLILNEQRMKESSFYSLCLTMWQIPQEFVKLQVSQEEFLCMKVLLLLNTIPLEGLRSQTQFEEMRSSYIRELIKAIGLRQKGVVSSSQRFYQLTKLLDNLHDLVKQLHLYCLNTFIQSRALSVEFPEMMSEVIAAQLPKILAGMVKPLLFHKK
# Sequence of Estrogen receptor beta (Homo sapiens) (Q92731 whole entry, looked up): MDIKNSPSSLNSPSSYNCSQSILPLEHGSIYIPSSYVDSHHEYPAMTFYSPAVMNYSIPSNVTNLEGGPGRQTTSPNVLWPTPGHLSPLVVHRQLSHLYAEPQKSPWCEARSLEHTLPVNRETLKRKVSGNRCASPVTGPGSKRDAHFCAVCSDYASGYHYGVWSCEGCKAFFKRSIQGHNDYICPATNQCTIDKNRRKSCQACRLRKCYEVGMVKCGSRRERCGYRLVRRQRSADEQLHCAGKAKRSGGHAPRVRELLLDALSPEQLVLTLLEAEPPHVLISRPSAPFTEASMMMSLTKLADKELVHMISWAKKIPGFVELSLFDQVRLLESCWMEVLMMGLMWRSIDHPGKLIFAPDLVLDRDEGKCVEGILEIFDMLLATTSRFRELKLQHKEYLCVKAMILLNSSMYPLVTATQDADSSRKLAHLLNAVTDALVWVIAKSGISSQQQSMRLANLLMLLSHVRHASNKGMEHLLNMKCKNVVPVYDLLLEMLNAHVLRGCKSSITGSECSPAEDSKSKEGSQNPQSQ
SMILES,Potency [1],Potency [2],Potency [3],Potency [4],Potency [5],Potency [6],outcome [7],Potency [8],outcome [9],Potency [10],Potency [11],Potency [12],Potency [13],Potency [14],Potency [15],outcome [16],Potency [17],Potency [18],Potency [19],Potency [20]
O=C(c1ccccc1)c1ccccc1O,inactive,inactive,inactive,inactive,inactive,inactive,inactive,inactive,inactive,inactive,inactive,inactive,inactive,inactive,inactive,inactive,inactive,,,
C[C@]12CCC(=O)C=C1CC[C@@H]1[C@@H]2C(=O)C[C@@]2(C)[C@H]1CC[C@]2(O)C(=O)CO,inactive,54.5 µM (active) and inactive,inactive,inactive,inactive,inactive,,inactive,,,inactive,,inactive,inactive,inactive,inactive,,inactive,inactive,
Nc1ncnc2nc[nH]c12,inactive,inactive,inactive,inactive,,inactive,,inactive,inactive,inactive,inactive,inactive,inactive,inactive,inactive,inactive,,inactive,,inactive
CC(C)=CCCC(C)CCO (configuration not stated),inactive,inactive,inactive,inactive,,inactive,,inactive,inactive,inactive,inactive,inactive,inactive,inactive,inactive,inactive,inactive,inactive,inactive,inactive
COc1ccccc1/C=C/C=O,inactive,35.3 µM (active) and inactive,inactive,55.9 µM (active) and 54.5 µM (active),,55.9 µM (active),,inactive,inactive,inactive,inactive,,inactive,inactive,inactive,inactive,,inactive,,
CCCCCCCCCC(=O)OC,inactive,inactive,inactive,inactive,inactive,inactive,,inactive,inactive,inactive,inactive,inactive,inactive,inactive,inactive,inactive,inactive,,inactive,
CC(C)OB(OC(C)C)OC(C)C,inactive,inactive,inactive,inactive,inactive,inactive,,inactive,,,inactive,,inactive,inactive,inactive,,,inactive,inactive,inactive
c1cc(-c2ccncc2)ccn1,inactive,inactive,inactive,inactive,inactive,inactive,,inactive,inactive,inactive,inactive,inactive,inactive,inactive,inactive,inactive,inactive,inactive,inactive,inactive
c1ccc2c(c1)Oc1ccccc1S2,inactive,inactive,inactive,inactive,,inactive,,inactive,inactive,inactive,inactive,,inactive,inactive,inactive,inactive,inactive,inactive,,
CCCCC(CC)COC(=O)c1ccc(N(C)C)cc1 (configuration not stated),inactive,inactive,inactive,inactive,,inactive,,inactive,inactive,inactive,inactive,,inactive,inactive,inactive,,,inactive,inactive,
CCCCOCCOCCO,inactive,inactive,inactive,inactive,inactive,inactive,,inactive,inactive,inactive,inactive,,inactive,inactive,inactive,inactive,,inactive,inactive,
COc1cccc2c1C(=O)c1c(O)c3c(c(O)c1C2=O)C[C@@](O)(C(=O)CO)C[C@@H]3O[C@H]1C[C@H](N)[C@H](O)[C@H](C)O1,inactive,38.5 nM (active) and 531 nM (active),inactive,1.93 µM (active) and 11.9 µM (active),15.3 µM (active) and 11.9 µM (active),inactive and 473 nM (active),,inactive,inactive,,24.3 µM (active) and 29.8 µM (active),,,inactive,inactive,inactive,inactive,inactive,,
CN(C)c1nc(N(C)C)nc(N(C)C)n1,inactive,inactive,inactive,inactive,inactive,inactive,,inactive,inactive,inactive,inactive,,inactive,inactive,inactive,inactive,inactive,,inactive,
CC(=O)C1(C)CC2=C(CCCC2(C)C)CC1C (configuration not stated),inactive,inactive,inactive,inactive,inactive,inactive,inactive,inactive,inactive,43.3 µM (active),inactive,,inactive,inactive,inactive,,inactive,,inactive,
CC(=O)O[C@]1(C(C)=O)CC[C@H]2[C@@H]3C=C(Cl)C4=CC(=O)[C@@H]5C[C@@H]5[C@]4(C)[C@H]3CC[C@@]21C,inactive,4.32 µM (active) and 27.3 µM (active) and inactive,inactive,54.5 µM (active),inactive,inactive,,inactive,inactive,inactive,inactive,,,inactive,inactive,,,,,
